# Test results from PubChem BioAssay (NCATS).
# Unmarked numbers belong to inactive results. Inconclusive results are not listed. Activity calls are given as the source filed them. Unless noted, calls come from the whole dose curve; as a rule, active = well fitted curve in the direction sought with a large enough effect; inconclusive = small, poorly fitted or top-dose-only effect, or another doubt; inactive = no such curve, though single readings can be large; an effect the other way counts as inactive or inconclusive.
# What was measured:
# [1] = tested on: SKOV3; assay: Primary qHTS to identify gynecologic anti-cancer compounds using libraries of approved drugs and bioactive compounds (AID 1345084); conditions: Gynecologic cancer cell panel viability, ATPlite luminescence, 48 h; series mostly up to 57.5 µM; note: % is set by controls: 0 for no effect and ±100 for the full control effect; nearly all actives have a fitted effect of over 55% in size
# Procedure, shortened: (§1)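 ATP-based viability (ATPlite), 1,000 cells/well, 16 h pre-incubation, 48 h compound at 37 C, 5% CO2, 15 min RT before read.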
# [2] = tested on: Tov-21-G; assay: as above; conditions: Gynecologic cancer cell panel viability, ATPlite luminescence, 48 h; series mostly up to 57.5 µM
# Procedure, shortened: as §1
# [3] = tested on: Tov112D; assay: as above; conditions: Gynecologic cancer cell panel viability, ATPlite luminescence, 48 h; series mostly up to 57.5 µM
# Procedure, shortened: as §1
# [4] = Drug repurposing screens with cells derived from glioblastoma tumor samples (AID 1345199); conditions: GBM patient neurospheres viability, ATP luminescence, 48 h; note: nearly all actives have a fitted effect of over 40% in size; note: potency is the fitted concentration of half-maximal effect; for activity, negative = cell killing: % is set by controls: 0 for no effect and ±100 for the full control effect
# Procedure, shortened: (§2)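 Primary testing used CD133+ neurospheres from four GBM patients, seven concentrations, 48 h exposure and ATP-based viability; confirmation added three slower-growing patient lines.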
# [5] = tested on: astro; assay: as above; conditions: viability, ATP luminescence, 48 h; series mostly up to 45.9 µM
# Procedure, shortened: as §2
# [6] = molecular target: Nuclear receptor subfamily 1 group I member 2 (Rattus norvegicus) (UniProt Q9R1A7); assay: qHTS assay for small molecule activators of the rat pregnane X receptor (rPXR) signaling pathway (AID 651751; call rule not given here; note: 0% is about no effect); conditions: rPXR reporter cells, luciferase (One-Glo), 24 h
# Chain of Nuclear receptor subfamily 1 group I member 2 (Rattus norvegicus) (Q9R1A7 whole entry, looked up): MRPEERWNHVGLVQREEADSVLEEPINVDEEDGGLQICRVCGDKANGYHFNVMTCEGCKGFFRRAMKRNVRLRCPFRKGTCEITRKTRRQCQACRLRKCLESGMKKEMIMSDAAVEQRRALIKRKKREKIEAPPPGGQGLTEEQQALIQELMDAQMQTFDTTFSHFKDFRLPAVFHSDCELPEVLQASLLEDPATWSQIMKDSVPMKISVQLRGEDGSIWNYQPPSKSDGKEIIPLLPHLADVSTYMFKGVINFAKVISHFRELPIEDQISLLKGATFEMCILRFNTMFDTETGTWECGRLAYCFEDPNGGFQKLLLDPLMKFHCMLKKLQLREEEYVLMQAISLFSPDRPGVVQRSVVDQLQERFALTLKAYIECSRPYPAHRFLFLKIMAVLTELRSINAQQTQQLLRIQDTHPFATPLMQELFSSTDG
# [7] = qHTS assay for small molecule activators of the human pregnane X receptor (PXR) signaling pathway (AID 720659; call rule not given here; note: 0% is about no effect)
# [8] = at 46.1 µM (top of the series), tumour line C
# [9] = at 45.9 µM (top of the series), tumour line B
# [10] = at 45.9 µM (top of the series), tumour line D
structure (smiles),measurement,setting,value
CCN(CC)CCOCCOC(=O)C(CC)(CC)c1ccccc1,outcome,[1],inactive
same,Potency,[2],inactive
same,outcome,[3],inactive
same,"activity, negative = cell killing",[4]; [8],-23.4%
same,Potency,[4]; tumour line A,1.41 µM (active)
same,Potency,[4]; tumour line B,14.1 µM (active)
same,Potency,[4]; tumour line D,8.91 µM (active)
CO[C@H]1C[C@@H]2CC[C@@H](C)[C@@](O)(O2)C(=O)C(=O)N2CCCC[C@H]2C(=O)O[C@H]([C@H](C)C[C@@H]2CC[C@@H](OC(=O)C(C)(CO)CO)[C@H](OC)C2)CC(=O)[C@H](C)/C=C(\C)[C@@H](O)[C@@H](OC)C(=O)[C@H](C)C[C@H](C)/C=C/C=C/C=C/1C,Potency,[2],inactive
same,outcome,[3],inactive
same,"activity, negative = cell killing",[4]; [9],-14.4%
same,"activity, negative = cell killing",[4]; [10],-16%
same,"activity, negative = cell killing","[4]; at 46 µM (top of the series), tumour line A",-25.2%
same,"activity, negative = cell killing",[4]; [8],-22.5%
same,Potency,[5],inactive
O=C1c2ccccc2C(=O)c2c1ccc(O)c2O,Potency,[2],inactive
same,outcome,[3],inactive
same,"activity, negative = cell killing",[4]; [9],-22.8%
same,"activity, negative = cell killing",[4]; [8],-2.45%
same,Potency,[5],inactive
[O]=[Bi][O]C(=O)[O][Bi]=[O],"activity, negative = cell killing",[4]; [9],-5.84%
same,"activity, negative = cell killing",[4]; [10],-17.8%
same,"activity, negative = cell killing",[4]; [8],0.454%
N[C@@H](Cc1cc(I)c(Oc2ccc(O)c(I)c2)c(I)c1)C(=O)O,outcome,[1],inactive
same,Potency,[2],inactive
same,outcome,[3],inactive
same,"activity, negative = cell killing",[4]; [9],0.914%
same,"activity, negative = cell killing",[4]; [8],-18.1%
same,Potency,[4]; tumour line A,11.2 µM (active)
same,Potency,[5],inactive
same,max response,[6],-4.55%
same,outcome,[7],inactive
Cc1c(N)nc([C@H](CC(N)=O)NC[C@H](N)C(N)=O)nc1C(=O)N[C@H](C(=O)N[C@H](C)[C@@H](O)[C@H](C)C(=O)N[C@H](C(=O)NCCc1nc(-c2nc(C(=O)NCCCCN=C(N)N)cs2)cs1)[C@@H](C)O)[C@@H](O[C@@H]1O[C@@H](CO)[C@@H](O)[C@H](O)[C@@H]1O[C@H]1O[C@H](CO)[C@@H](O)[C@H](OC(N)=O)[C@@H]1O)c1cnc[nH]1,"activity, negative = cell killing",[4]; [9],-16.7%
same,"activity, negative = cell killing",[4]; [8],-15.4%
